# Compounds with a hit are over-represented: about 22% of the library has one in this group of screens.
# CYP2C19 inh = inhibitors of human CYP2C19 | inhibition, % at 5 µM | 96,000 compounds, 21% hits | P33261 | CYP2C19 Supersomes, luciferin-H EGE luminescence, 30 min;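 active = CYP2C19 inhibition above a set limit at 5 µM in the primary screen, cut at about 50% in these data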;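 note: plate controls were negative control wells for no effect and 2.5 mM tranylcypromine positive control for full effect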
# Target sequence (P33261 whole entry, looked up): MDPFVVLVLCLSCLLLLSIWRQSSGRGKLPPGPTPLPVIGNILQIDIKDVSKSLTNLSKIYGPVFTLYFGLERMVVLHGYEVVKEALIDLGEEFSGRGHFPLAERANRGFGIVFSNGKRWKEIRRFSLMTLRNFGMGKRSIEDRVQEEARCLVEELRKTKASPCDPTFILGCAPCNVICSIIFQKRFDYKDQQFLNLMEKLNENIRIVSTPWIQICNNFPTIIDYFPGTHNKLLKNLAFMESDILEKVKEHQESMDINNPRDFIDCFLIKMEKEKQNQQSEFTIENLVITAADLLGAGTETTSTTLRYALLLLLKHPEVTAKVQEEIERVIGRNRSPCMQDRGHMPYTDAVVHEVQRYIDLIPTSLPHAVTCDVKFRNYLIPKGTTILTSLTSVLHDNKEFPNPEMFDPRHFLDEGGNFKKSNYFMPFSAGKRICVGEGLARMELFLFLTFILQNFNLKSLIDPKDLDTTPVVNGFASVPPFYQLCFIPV
# CYP2C19 act = activators of human cytochrome P450 2C19. 96,000 tested, under 10 active. activation factor at 5 µM. recombinant CYP2C19, luciferin-H EGE luminescence; active compounds read high; 0 = fully inhibited enzyme, 1 = untreated enzyme. AID 1025. P33261;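 active = activation factor of at least 2 at 5 µM in the primary screen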;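 note: 0 = wells with 2.5 mM tranylcypromine and 1 = vehicle-only wells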
# CYP2C9 act = CYP2C9 (human) activation; P11712; recombinant CYP2C9, luciferin-H conversion, luminescence; active compounds read high; factor 1 = untreated enzyme, 0 = blocked; activation factor at 5 µM; 96,000 compounds, 1.4% hits; AID 1024;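 active = activation factor of 2 or more for CYP2C9 at a 5 µM dose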;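 note: 0 = sulfaphenazole-blocked wells and 1 = vehicle-only wells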
# CYP2C9 inhib = inhibitors of human CYP2C9 | P11712 | CYP2C9 Supersomes, luciferin-H conversion, luminescence | inhibition, % at 5 µM | 96,000 compounds, 20% hits | AID 777;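 active = blocking of liver enzyme CYP2C9 beyond about 50% at 5 µM, limit read from the data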
# Measles CPE = protection of cells from measles virus; Measles virus-infected cells, CPE protection, absorbance; protection (pct of control), % at 4 µM; 140,000 compounds, 1.5% hits; in the data active = protection mostly above about 24%, no sharp cut-off; inactive = mostly below about 26%
# An asterisk follows results filed as active; . = no result shown.
SMILES,CYP2C19 inh,CYP2C19 act,CYP2C9 act,CYP2C9 inhib,Measles CPE
Cc1nn(C)cc1-c1n[nH]c(=S)n1-c1ccc(Cl)cc1,.,.,.,.,3
CC(NS(=O)(=O)c1ccc(OCC(=O)N2CCOCC2)cc1)c1ccccc1 (configuration not stated),.,.,.,.,3
Cn1c(=O)cc(OCCCC(=O)NC2CCCC2)c2ccccc21,10,0.9,1.1,-12,3
C/C(=N/NS(=O)(=O)c1ccc(Br)cc1)c1ccc(NC(=O)c2ccc(C)o2)cc1,50,0.5,0,98*,19
CC1CN(S(=O)(=O)c2cccc(-c3csc(-c4ccccc4)n3)c2)CC(C)O1 (configuration not stated),20,0.8,0.4,58*,13
COc1ccc2c(c1)CCc1c(C(=O)N3CCCCCC3)noc1-2,24,0.8,0.8,16,4
COc1ccc(N(CC(O)Cn2nnc3ccccc32)S(=O)(=O)c2ccc(C)cc2)cc1 (configuration not stated),86*,0.1,0.3,69*,14
O=C(c1ccccc1)c1cc2ccccc2o1,35,0.7,0.8,17,15
O=C(Nc1nnc(SCC(=O)N2CCOCC2)s1)c1ccccc1,.,.,.,.,4
Cc1csc(NC(=O)c2cccs2)n1,94*,0.1,0.5,54*,10
Cc1n[nH]c(C)c1Sc1ccccc1N=Cc1cc([N+](=O)[O-])ccc1O,25,0.8,0.3,74*,1
C=CCOc1c(Cl)cc(C2NC(=O)NC(C)=C2C(=O)OC)cc1Cl (configuration not stated),57*,0.4,0.6,37,5
CCOC(=O)c1c2ccc(OCC(=O)N/N=C/c3ccc(C)cc3)cc2n2ccccc12,36,0.6,0.3,65*,4
COc1ccc(/C=N/OCC(=O)NCc2cccs2)c(OC)c1,.,.,.,.,5
Cc1ccc(CNC(=O)c2cccc(OCc3c(C)noc3C)c2)cc1,58*,0.4,0.7,29,14
O=C(c1cn(-c2ccccc2)nc1-c1cccs1)N(CCO)Cc1ccccc1,75*,0.2,0.3,69*,4
CC1CCN(C(=O)CN2C(=O)c3ccccc3S2(=O)=O)CC1,15,0.8,0.9,9,15
Cc1ccc2onc(CC(=O)O)c2c1,.,.,.,.,3
CSc1nnc(-c2sc3cc(C(F)(F)F)cnc3c2-c2ccccc2)n1C,25,0.7,0.3,71*,3
O=C(NC1CCCC1)C1CCC(=O)N1CCc1ccccc1 (configuration not stated),37,0.6,0.5,54*,9
CCc1nnc(N/N=C/c2c(Cl)cccc2Cl)n1N,63*,0.4,1.1,-11,8
Cc1nc2sc(C(c3ccc(F)cc3)N3CCOCC3)c(O)n2n1 (configuration not stated),-8,1.1,1,4,11
Brc1ccc(OCc2nnc3n2CCC3)cc1,.,.,.,.,16
Cn1c(Cn2nnc3ccccc32)nnc1SCC(N)=O,-20,1.2,1.2,-19,25
COc1ccc(-c2noc(CCC(=O)Nc3cc(OC)ccc3OC)n2)cc1,98*,0,0.2,82*,5
SMILES,CYP2C19 inh,CYP2C19 act,CYP2C9 act,CYP2C9 inhib,Measles CPE
CN(Cc1ccccc1)C(=O)c1cc2ccccc2o1,94*,0.1,0.6,36,3
O=[N+]([O-])c1ccc(N2CCC(=NOCc3ccc(Cl)cc3)CC2)cc1,19,0.8,0.6,40,6
Cc1ccc(NC(=O)CN2C(=O)S/C(=C\c3cccn3-c3cccc(C(=O)O)c3)C2=O)c(C)c1,11,0.9,0.6,42,31
CC1Cc2ccccc2N1C(=O)CSc1nnc(Cc2ccccc2)n1CCc1ccccc1 (configuration not stated),92*,0.1,0.1,93*,12
CCOC(=O)c1c(NC(C)=O)sc2c(OC)cccc12,12,0.9,0.7,26,2
Cc1nc(SCC(=O)c2ccc(Cl)cc2)c([N+](=O)[O-])[nH]1,53*,0.5,0.5,48,7
CC(C)C(C)(C#N)NC(=O)CSc1nc2scc(-c3ccco3)c2c(=O)n1-c1ccccc1 (configuration not stated),24,0.8,0.5,55*,14
CCC(=O)N=c1n(C)c2ccccc2n1CCOc1ccccc1,.,.,.,.,10
O=C(O)[C@H]1CCCC[C@H]1C(=O)NCCc1ccccc1,-1,1,1,4,2
CC(C)(C)OC(=O)N1CCCC1C(=O)O (configuration not stated),-3,1,1,-2,7

# Assay outcomes (PubChem)
